Test results from ChEMBL document CHEMBL3988442, “University of Dundee, Small-Polar-MMV Screening Library” (2021).
The whole screen tested about 48,000 compounds, of which about 13,000 (27%) showed an effect of 50% or more. The list shows a part of the results.

Tested on: Wolbachia pipientis
Test: Anti-Wolbachia Cell-Based Screen
Assay type: functional
Set-up: scale not given: in the data most compounds retested in dose-response had high values
Details: 5 µM

Structure (SMILES) | Percent Effect
Cc1cnn(CC2CCCN2c2ccc(C#N)cn2)c1 (stereo unspecified) | 16.4%
COCc1c(C(=O)N2CCCC(N(C)Cc3ccccc3)C2)noc1C (stereo unspecified) | 2.95%
CN(Cc1ccco1)Cc1ccccc1CNC(=O)c1cnc[nH]1 | -12.45%
COc1ccccc1NC(=O)NCC(O)c1ccc(F)cc1F (stereo unspecified) | 114.6%
CCCC1CCCN(C(=O)CNC(=O)c2ccoc2C)CC1 (stereo unspecified) | 7.571%
Cc1cc(C(F)(F)F)nc(C2CCCN2S(C)(=O)=O)n1 (stereo unspecified) | 108.4%
O=C(NCCc1cccs1)[C@]12COC[C@H]1CN(Cc1ccncc1)C2.O=C(O)C(F)(F)F.O=C(O)C(F)(F)F | -23.54%
CCn1ncc2c1CN(C(=O)c1cc(C)oc1C)CC2COC.O=C(O)C(F)(F)F (stereo unspecified) | -2.484%
COc1ccccc1NC(=O)NCc1nnc(SC)n1C | 134.3%
CCNC(=O)NC[C@H]1COCc2nc3cc(C)ccc3n21 | -20.29%
CN1[C@H](CO)C[C@H](CNCc2ccc(Cl)c(F)c2)[C@@H]1c1ccccc1F | -19.47%
O=C(NC1CCC1)[C@H]1C[C@@H]2CN(CC3CC3)C[C@H]1O2.O=C(O)C(F)(F)F | 120%
CCc1nnc(CN2CCOC(Cn3cc(C)cn3)C2)o1 (stereo unspecified) | 101%
Cc1noc(C)c1CC(=O)N1CCCC(c2noc(C(C)C)n2)C1 (stereo unspecified) | -25.9%
Cc1ccoc1C(=O)N1CCCN(Cc2cnn(C)c2)CC1 | 85.33%
Cc1ccc(N(C)S(=O)(=O)c2cc(C(=O)O)cs2)cc1 | 139%
Cc1cccc(C(=O)NCCCN2CCN(c3ccccc3)CC2)c1 | 0.2933%
CCC(Nc1ccc(Oc2ccc(C#N)cc2OC)cc1)C(N)=O (stereo unspecified) | -15.11%
CCNc1nnc(SCC(=O)N2CCN(Cc3ccc(Cl)s3)CC2)s1 | -3.982%
CCN1CC(COc2ccccc2)Oc2ncccc2S1(=O)=O (stereo unspecified) | 122.7%
COCC1COCCC12CCN(CCc1ccccc1)CC2.O=C(O)C(F)(F)F (stereo unspecified) | 7.834%
COCCN1CC(O)CN(C(=O)c2cccc(C(F)(F)F)c2)CC1=O (stereo unspecified) | 96.14%
CCN1CCOC(CNc2nccc(OC)n2)C1 (stereo unspecified) | 1.918%
COc1cc2[nH]c(=O)c(CN3CCC[C@@H]3C(N)=O)cc2c(OC)c1OC | -9.081%
CC(C)N(C)Cc1ncn2c1CN(CC(=O)N(C)C)CCC2 | -4.555%
Cc1cc(NCc2cc3n(n2)CCCN(C(=O)C2CCC2)C3)ncn1 | 87.84%

Structure (SMILES) | Percent Effect
COc1cc(N2CCCC3(CCN(c4cncnc4)C3=O)C2)ncn1 (stereo unspecified) | -10.96%
CCN(CC)CC(=O)N1CCCCC1c1nc(C)cs1 (stereo unspecified) | 131.2%
CCNC(=O)CNC(=O)Nc1c(F)cc(F)cc1-c1ccccc1 | 120.1%
N[C@H]1CN(CCOc2ccc(F)cc2)C[C@@H]1C1CC1 | -23.63%
Cc1nc(C2CCCN(C(=O)c3ccc(OCC4CC4)cc3)C2)no1 (stereo unspecified) | -3.23%
O=C(CCCc1ccccn1)N1CCOc2ccc(F)cc21 | -6.681%
CCCN1CCC(CC(=O)N[C@H](C(=O)O)c2cccc(F)c2F)CC1 | -4.75%
N#Cc1cccc(N2CCC3(CCC(=O)N(CCCO)C3)CC2)n1 | -9.323%
CCN(C)Cc1n[nH]c(=O)n1-c1ccc(C)c(C)c1 | 100.3%
COCCCNC(=O)CN(C)Cc1ccc(F)cc1Cl | -11.13%
CC(C)(C)CN1CC(COc2ccccc2)Oc2ccncc2S1(=O)=O (stereo unspecified) | 80.37%
Cc1cccc2c(CCNC(=O)NCC[S+](C)[O-])c[nH]c12 (stereo unspecified) | -10.94%
Cc1cc(C)n2nc(C(=O)N3CCCC4(CNC(=O)O4)C3)cc2n1 (stereo unspecified) | 1.638%
c1cncc(NCCNC2CCSC2)c1 (stereo unspecified) | 14.04%
CC(Sc1nc(N)cc(N)n1)c1nc(C(C)(C)C)no1 (stereo unspecified) | 6.059%
CN1CCOC(CN(C(=O)CCCn2cccn2)c2nccs2)C1 (stereo unspecified) | 81.94%
CN1CCN(C2CCN(Cc3noc(-c4ccccc4)n3)CC2)C1=O | -0.9175%
CCc1c(C(=O)O)nnn1-c1cc(C)cc(C)c1 | 90.67%
Cn1ccc(C(=O)N2C[C@@H]3CCN(c4cnccn4)C[C@@H]3C2)n1.O=C(O)C(F)(F)F | 6.862%
Cc1cnn(C2CN(CC(O)c3ccc4c(c3)OCCO4)C2)c1 (stereo unspecified) | -3.679%
CC(C)N1CC(C(=O)N2CCc3c(nc(CC4CC4)[nH]c3=O)C2)CC1=O (stereo unspecified) | -6.23%
CCOCCOC(C)C(=O)Nc1ccc2[nH]c(C)cc2c1 (stereo unspecified) | 4.03%
CC(C)C(=O)Nc1ccc2c(c1)ncn2CC(=O)NCCN(C)C | 87.82%
CCCS(=O)(=O)NCC(C)c1ccc(F)c(F)c1 (stereo unspecified) | -6.211%
CSc1nnc(C2CCN(C(=O)N3CCCC3)CC2)n1C(C)C | 114%
CS(=O)(=O)c1ccc2c(c1)N(C(=O)c1cccc(F)c1)CCC2 | 5.094%

Structure (SMILES) | Percent Effect
Cc1ncc(CNC(=O)Cc2ccsc2)c(C2CCCN2C)n1 (stereo unspecified) | 124.7%
Cc1nc(C2CCN(C(=O)c3ccc(=O)n(C)c3)CC2)c2sccn12 | -4.246%
CNC(=O)NC(=O)CN1CCCC(Cc2ccccc2OC)C1 (stereo unspecified) | -10.54%
CNC(=O)c1cnn2c(C3CCCN3C)ccnc12 (stereo unspecified) | 176.6%
Cc1cccc(CN2C[C@@H](CN3CCCN(C)CC3)[C@@H](CO)C2)n1 | 16.72%
Cc1n[nH]c(=O)c2c(NC(=O)CN3CCOCC3C)oc(C)c12 (stereo unspecified) | 12.8%
CN(C)C(=O)c1ccccc1NC(=O)N[C@@H]1c2ccccc2C[C@@H]1O | -11.76%
COCCc1noc(-c2cn(Cc3ccccc3C)nn2)n1 | -12.89%
Fc1ccc(OCCCN2CCOC(Cn3cncn3)C2)cc1 (stereo unspecified) | 3.822%
CCNC(=O)N(C)C1CCCc2nc(C)sc21 (stereo unspecified) | 9.089%
c1ccc(OCc2noc(CN3CCN(C4CCCC4)CC3)n2)cc1 | 4.136%
COc1c(CNCc2cccc(CN3CCOCC3)c2)c(C)nn1C | -5.316%
CCc1ccc(C(COC)NC(=O)c2ccc(O)nc2)o1 (stereo unspecified) | -6.31%
CCc1nccn1CCC(=O)N1CC[C@@H](c2sccc2C)[C@H](O)C1 | -1.934%
O=S(=O)(C/C=C/c1ccccc1)Cc1nc(C2CC2)no1 | 14.62%
COc1cccc2c1OCC(C(=O)NCCCn1nc(C)c(Cl)c1C)C2 (stereo unspecified) | -39.79%
CS(=O)(=O)N1CCCC12CCCN(S(=O)(=O)c1ccc(F)cc1)C2 (stereo unspecified) | -4.23%
Cn1cc(CN2CCCC3(CCN(C(=O)c4ccoc4)C3)C2)cn1 (stereo unspecified) | -4.278%
O=C(Cc1ccc2c(c1)CCO2)Nc1cccnc1-n1cncn1 | -24.6%
Cn1cc(CN2CCC(F)(F)C3(CCN(c4ncc(F)cn4)C3)C2)cn1.O=C(O)C(F)(F)F (stereo unspecified) | 107.8%
CCc1ncc2c(n1)CN(Cc1nc(C)c(C)o1)CC2 | -17.94%
CC(C)CCOCCNC(=O)Nc1cc(C(F)(F)F)c[nH]c1=O | -4.49%
CCOCC(=O)NC1(c2cccc(Cl)c2)CC1 | -6.24%
CCCN1CCc2[nH]cnc2C12CCN(C(=O)CCn1cccn1)CC2 | -44.41%
O=c1c2cccc(F)c2ncn1CCN1CCNCC1 | -5.542%
COCCOc1ccccc1CNCC1COC2(CCCC2)O1 (stereo unspecified) | 0.05602%

Structure (SMILES) | Percent Effect
CCSc1ncc(CN2CCN(c3nc(C)cnc3C)CC2)cn1 | -7.047%
Cc1ccc(CN2CCOCC3(CCN(Cc4cccs4)C3)C2)o1.O=C(O)C(F)(F)F.O=C(O)C(F)(F)F (stereo unspecified) | 110.5%
Cc1nnc(NCC(c2cccs2)N2CCCC2)c(C#N)c1C (stereo unspecified) | 15.53%
CCc1nccn1C1CCCN(C(=O)c2ccc3nncn3c2)C1 (stereo unspecified) | -7.143%
Cc1csc(CN2C[C@@H]3CN(S(C)(=O)=O)CCO[C@@H]3C2)n1 | -30.25%
Cn1nc(C2CCCN(C(=O)Cc3ccsc3)C2)c2nccnc21 (stereo unspecified) | -16.9%
CSc1cc2c(cc1NC(=O)NCC1CCOC1)OCCO2 (stereo unspecified) | 0.9768%
Cc1nnc(NC(=O)NCc2ccc(N3CCC(C)CC3)nc2)s1 | 109.6%
COc1cc(-c2cnnc(NCC3CC3)n2)cc(OC)c1OC | 22.6%
CC(=O)NCC[C@H]1CC(C)(C)Oc2ccccc21 | 133.5%
COc1cccc(CN2CCC(c3nccn3C(C)C)CC2)c1 | 7.494%
COC(=O)c1ccc(S(=O)(=O)NC2CNC(=O)C2)cc1 (stereo unspecified) | 131%
CC(C)CNC(=O)CSc1nnc(OC(C)C)s1 | 1.156%
O=C(c1ccc2sccc2c1)N1CCC(C(=O)O)(n2cccn2)CC1 | -6.348%
CCc1sc(C(=O)Nc2cnn(CCN(C)C)c2)cc1C | 11.53%
CCS(=O)(=O)N1CCC2(CC1)COC(COc1cccnc1)C2.O=C(O)C(F)(F)F (stereo unspecified) | 0.5823%
COc1ccccc1C1CCN(c2ccc3cc[nH]c3n2)CC1 | 26.71%
CN1CCN(Cc2cn3c(n2)CN(Cc2cccc(F)c2)CC3)CC1.O=C(O)C(F)(F)F.O=C(O)C(F)(F)F.O=C(O)C(F)(F)F | 118.6%
CN(C)c1cc2c(nn1)CCN(C(=O)C1Cc3ccccc3S1)C2 (stereo unspecified) | -0.2262%
Cc1noc([C@H]2C[C@H]3OCC[C@H]3N(S(=O)(=O)C3CC3)C2)n1 | 5.212%
O=C(NCCO)NCC(c1ccccc1)N1CCc2sccc2C1 (stereo unspecified) | 12.78%
Cl.O=C(NCc1ccc(F)cc1)N1CCN(CC(O)C2CC2)CC1 (stereo unspecified) | 111%
CCN1Cc2nc(OC)c(CNC(=O)CCC3CCCC3)cc2C1=O | 102.4%
